From PubChem BioAssay
pAkt inh: blocks phosphorylation of Akt; Neuro2A IGF-stimulated pAkt S473 HTRF, 20 min; stronger effect = lower value; actives 0.32% (n = 360,000); activity change, % for hits at 50 µM; in the data active = activity change below about -80%; inconclusive = mostly about -51% to -80%
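Single-point screen (50 µM final compound) in Neuro2A cells stimulated 20 min with 6 nM IGF at 37 deg C. After lysis, Ser473-phosphorylated Akt read by HTRF (ex 330 nm, em 615/665 nm) as the 665/615 ratio.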
CtBP-E1A inh: inhibitors of CtBP/E1A interaction. AID 651724. actives 0.49% (n = 340,000). AlphaScreen GST-E1A/His-CtBP binding, 1536-well; stronger effect = lower value. activity change, % (test concentration not listed)
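In 5 uL wells, 23 nL compound meets equimolar GST-E1A and His-CtBP (5X stock 125 nM each) for 2 h, 37 °C. Beads (5X, 50 ug/mL) then 1 h, 37 °C, dark.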
CCT modulator: cytosolic chaperonin activity modulation. AID 651819. purified chaperonin ATPase assay, HTRF ADP detection, 30 min. activity change, % (concentration not given with the values), hits read low. actives 0.3% (n = 360,000); in the data active = activity change below about -30%
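Enzyme 40 or 20 nM (batch-dependent) in Tris pH 7.4/KCl/MgCl2/DTT; cpd 76 uM single point; ATP 10 uM; 30 min 37 °C; Transcreener ADP HTRF detection, 30 min RT; ratio 665/615.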
Six1-Eya2 blk: inhibitors of human Six1/Eya2 interaction; AlphaScreen GST-Six1/His-Eya2 binding, biochemical; stronger effect = lower value; actives 0.56% (n = 360,000); Q15475+O00167; activity change, % (concentration not given with the values)
Target sequence (O00167 whole entry, looked up): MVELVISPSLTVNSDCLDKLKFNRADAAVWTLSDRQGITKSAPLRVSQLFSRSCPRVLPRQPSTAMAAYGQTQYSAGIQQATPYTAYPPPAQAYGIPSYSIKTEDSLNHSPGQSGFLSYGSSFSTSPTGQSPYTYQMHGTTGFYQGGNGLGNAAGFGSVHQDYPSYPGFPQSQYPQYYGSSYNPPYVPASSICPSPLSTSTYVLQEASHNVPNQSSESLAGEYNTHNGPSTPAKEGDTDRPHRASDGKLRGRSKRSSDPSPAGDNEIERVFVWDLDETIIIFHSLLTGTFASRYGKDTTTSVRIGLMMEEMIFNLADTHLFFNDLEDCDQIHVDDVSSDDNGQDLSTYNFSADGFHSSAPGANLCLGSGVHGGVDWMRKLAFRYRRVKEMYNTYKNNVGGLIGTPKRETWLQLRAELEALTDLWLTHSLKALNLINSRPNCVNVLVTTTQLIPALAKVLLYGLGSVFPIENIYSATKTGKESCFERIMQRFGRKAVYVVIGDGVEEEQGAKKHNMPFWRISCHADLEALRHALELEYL
Target sequence (Q15475 whole entry, looked up): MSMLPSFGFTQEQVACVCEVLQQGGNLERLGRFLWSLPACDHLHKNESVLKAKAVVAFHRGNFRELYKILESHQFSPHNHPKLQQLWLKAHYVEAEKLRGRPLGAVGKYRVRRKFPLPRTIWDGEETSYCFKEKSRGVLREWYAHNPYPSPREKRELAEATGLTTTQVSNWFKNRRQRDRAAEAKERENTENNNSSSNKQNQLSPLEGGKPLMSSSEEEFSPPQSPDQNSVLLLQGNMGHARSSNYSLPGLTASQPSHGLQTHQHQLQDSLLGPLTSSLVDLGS
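Six1/Eya2 binding was read as AlphaScreen signal after compounds were pinned into GST-Six1 plus His-tagged Eya2 (5X stock 250/500 nM) in pH 8.0 Tris/NaCl/TCEP buffer, beads added, then incubated 1 h, 37 C, dark.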
* marks the source's active call; other numbers are inactive results; i = inactive; ? = inconclusive; nt = not tested or not shown. Hits are enriched below; roughly 1.3% of the tested compounds scored in any of these assays. Rule as the data show it, unless noted: active = activity change below about -65%; inconclusive = mostly about -30% to -63%; inactive = weaker than that. % is scaled to controls: 0 for no effect and ±100 for the full control effect.

SMILES | pAkt inh | CtBP-E1A inh | CCT modulator | Six1-Eya2 blk
CCCC(NC(=O)Cc1c(C)c2cc3c(C)c(C)oc3c(C)c2oc1=O)C(=O)N[C@@H](Cc1ccccc1)C(=O)O (stereo not given in full) | i | 0.7 | -3.7 | -8.3
Cc1ccc(O)c(CO)n1 | i | -4.0 | -1.3 | 7.7
O=C(O)c1cc(O)c2c(c1)[C@@H]([C@H]1c3cc(C(=O)O)cc(O)c3C(=O)c3c(O[C@@H]4O[C@H](CO)[C@@H](O)[C@H](O)[C@H]4O)cccc31)c1cccc(OC3O[C@H](CO)[C@@H](O)[C@H](O)[C@H]3O)c1C2=O (stereo not given in full) | i | -29.3 | -5.0 | -82.4*
COC(=O)c1ccc(-n2c(C)cc(/C=N/Nc3nc(C)cc(=O)[nH]3)c2C)cc1 | i | -6.0 | 1.4 | -8.5
Oc1cccc(/C=N/Nc2ccc(Cl)nn2)c1 | i | -18.4 | -0.1 | -13.1
O=C(O)C1Nc2c(C(=O)N3CCOCC3)cccc2C2C=CCC12 (stereo not given) | i | -29.3 | -1.2 | -73.8*
COc1cc(/C=C/C(=O)Nc2ccc3nc4n(c(=O)c3c2)CCCC4)cc(OC)c1OC | i | ? | -2.3 | -85.4*
Cc1c(NC(=S)N/N=C/C=C/c2ccc([N+](=O)[O-])cc2)c(=O)n(-c2ccccc2)n1C | i | 31.1 | -0.3 | 12.7
COc1cccc(/C=N\NC(=O)c2ccc(Cn3cc(Br)c([N+](=O)[O-])n3)o2)c1O | i | -73.7* | 1.8 | ?
O=C(COC(=O)/C=C/c1cccc(Br)c1)NCc1ccco1 | i | -2.6 | -4.4 | -4.5
O=C(Nc1cccc2cccnc12)c1cccc([N+](=O)[O-])c1 | i | -7.0 | -1.0 | -16.5
CCOC(=O)C1=C(CS(=O)(=O)c2ccccc2)NC(=O)NC1c1cc(OC)c(O)c(OC)c1 (stereo not given) | i | 2.9 | -2.6 | 4.7
CCOc1ccc(NC(=O)CCC(=O)NNC(=O)COc2ccc(C)cc2)cc1 | i | nt | 0.9 | -1.4
Cc1cc(NC(=O)CSc2nnc(C)o2)no1 | i | -85.7* | -0.7 | ?
O=C1c2cccc(Cl)c2C(=O)c2c1cccc2N1CCCC1 | i | -89.9* | -2.9 | -91.3*
N#CC1(c2ccccc2)CCC(=O)N1c1ccccc1 (stereo not given) | i | nt | 2.3 | 6.2
COC(=O)N/N=C\c1c(C)[nH]n(-c2ccccc2)c1=O | i | -2.1 | -2.4 | 6.5
Cc1cccc(NC(=O)CSc2cccc3cccnc23)c1C | i | -78.6* | 0.7 | ?
CCCCN(C(=O)/C=C/c1ccc(OC)cc1)C1CCS(=O)(=O)C1 (stereo not given) | i | -5.2 | -3.3 | 2.4
Fc1ccc(NCc2cccnc2)cc1 | i | 4.2 | 1.2 | 1.4
O=C(CCN1C(=O)c2ccccc2S1(=O)=O)Nc1cccc(F)c1 | i | 6.6 | -1.6 | -1.6
COc1ccc(/C=C/C(=O)Nc2ccc3nc4n(c(=O)c3c2)CCCC4)cc1 | i | -3.9 | -3.0 | -11.9
COc1cc(C(=O)N/N=C/c2cc([N+](=O)[O-])cs2)cc(OC)c1OC | i | -71.8* | -3.6 | ?
Cc1[nH]c2ccccc2c1CCNC(=O)c1ccc2c(c1[N+](=O)[O-])C(=O)c1ccccc1C2=O | i | 10.7 | 0.5 | -73.3*
CCOC(=O)N1CCN(S(=O)(=O)c2ccc(C)c(C)c2)CC1 | -99.0%* | -0.7 | 0.5 | 0.6
SMILES | pAkt inh | CtBP-E1A inh | CCT modulator | Six1-Eya2 blk
O=C(Nc1ccccc1)c1cccnc1NCCc1ccccc1 | i | 7.1 | -91.1* | 16.7
O=C1c2cccc(NCCCNCCO)c2C(=O)c2cccc(NCCCNCCO)c21 | i | -79.2* | -1.8 | -70.7*
Cc1cc(C)c(CN2CCN(CCCn3ccc(NC(=O)OCc4ccccc4)nc3=O)CC2)c(C)c1 | i | -1.0 | -1.1 | -1.4
COc1cccc(NC(=S)NNC(=O)C(C)n2nc(C)c([N+](=O)[O-])c2C)c1 (stereo not given) | i | 12.1 | -0.9 | -2.4
Cc1ccc(CNC(=O)CSc2ncc(C(=O)Nc3ccccc3)c(=O)n2C)cc1 | i | 6.4 | 0.6 | -5.9
COc1ccccc1CNc1ccc(Br)cn1 | i | 0.3 | 2.3 | 1.2
Cc1nn(-c2ccccc2)c(Cl)c1/C=N/NC(=O)c1cccnc1 | i | -23.6 | 1.4 | -19.8
O=C(CCSc1ccc(Cl)cc1)c1cccs1 | -107.4%* | 26.0 | -1.1 | 24.8
CC(C)=CCc1c(O)cc(O)c2c(=O)c3c(CC=C(C)C)c(O)ccc3oc12 | i | -9.9 | 0.2 | -8.6
Cc1ccc(CNC(=O)C2CCN(c3nn4c(=O)cc(C)nc4s3)CC2)cc1 | i | ? | -0.3 | ?
O=Cc1ccc(O)c2ncccc12 | i | -67.4* | -1.4 | -73.6*
CC(=O)N1CCOc2ccc(S(=O)(=O)N3CCC(C(=O)NCc4ccccc4)CC3)cc21 | i | -21.5 | 0.0 | -2.8
CCS(=O)(=O)N1CCCC(C(=O)NC2CCCCC2C)C1 (stereo not given) | -109.6%* | -1.7 | -2.1 | 7.7
O=C(/C=C/c1ccco1)Oc1ccc(C(=S)N2CCOCC2)cc1 | i | -93.1* | 0.8 | -89.4*
O=C(NCCCNCCCNC(=O)c1ccc(/C=N/O)nc1)c1ccc(/C=N/O)nc1 | i | nt | -2.2 | -86.7*
O=C(O)c1ccc(CSc2nc3ccccc3c(=O)n2-c2ccccc2)cc1 | i | nt | -5.7 | 1.1
Cc1ccc(C)c(Oc2nnnn2-c2ccccc2)c1 | -114.6%* | 22.2 | 0.6 | 28.1
CCOc1cc(C)nc(N2CCCC(C(=O)NCc3ccccc3F)C2)n1 (stereo not given) | i | 5.0 | -41.2* | 1.8
CNC(=S)N1C2CCCC1CC(NC(=O)c1ccc(C)cc1)C2 (stereo not given) | i | nt | -48.2* | 13.1
O=[N+]([O-])c1ccc(O)c(/C=N/NC2=NS(=O)(=O)c3ccccc32)c1 | i | -70.5* | -4.6 | -70.1*
Cc1nc2ccc(S(=O)(=O)NCC(=O)N3CCc4ccccc4C3)cc2s1 | i | 10.9 | -1.8 | -0.7
CCOC(=O)/C(C#N)=C/Nc1cc(F)ccc1C | i | 0.5 | 1.2 | 7.4
Cc1onc(-c2c(F)cccc2Cl)c1C(=O)NCc1ccccn1 | -108.6%* | 1.4 | -0.8 | 5.7
O=C(COC(=O)/C=C/c1ccccc1)NCc1ccco1 | i | -7.1 | -55.6* | -8.2
O=C(CCSc1ccc(F)cc1)NNC(=O)c1ccc([N+](=O)[O-])cc1 | i | -16.5 | -2.6 | -1.7
Cc1nnc(SCC(=O)Nc2nccs2)o1 | i | -73.2* | -0.9 | ?
CCOC(=O)[C@H]1[C@H]2COc3ccc(OC)cc3[C@@H]2N2C(=O)c3cc(F)c(F)cc3NC(=O)[C@@]12C | i | -3.4 | -2.2 | 1.4
CCOC(=O)c1sc2nc(CC(=O)OC)nc(NCc3ccco3)c2c1C | i | -11.0 | 0.5 | -28.5
Cc1ccc(CSc2nc3sc(C)c(C)c3c(=O)n2Cc2ccco2)cc1 | nt | 1.8 | -30.7* | 6.7
COc1ccccc1C(=O)Nc1ccc2nc3n(c(=O)c2c1)CCCC3 | i | -10.2 | -1.4 | -2.7
